PubChem BioAssay (NCATS)
Inconclusive results are not listed. The source made the active and inactive calls. The call rests on the fitted dose curve; in most records, active means well fitted curve in the direction sought with a large enough effect; inconclusive means small, poorly fitted or top-dose-only effect, or another doubt; inactive means no such curve, though single readings can be large; an effect the other way counts as inactive or inconclusive.

Experiments:
[1] = system: MKL-1; assay: qHTS assay to identify novel small-molecules to repurpose for Merkel cell carcinoma treatment (AID 1296009); settings: MCC and control cell lines, CellTiter-Glo viability, 72 h; series mostly up to 46 µM; further: nearly all actives have a fitted effect of over 60% in size; further: potency means the concentration at half of the fitted maximal effect
Summary of the method: (§1)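 Cells exposed to NPC (8-point) and MIPE (11-point) compound dilutions for 72 hr at 37 degree celsius; viability read by CellTiter-Glo luminescence, normalized to no-cell and DMSO in-plate controls.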

[2] = system: MKL-2; assay: as above; settings: MCC and control cell lines, CellTiter-Glo viability, 72 h; series mostly up to 46 µM
Summary of the method: as §1

[3] = system: NIH3T3; assay: as above; settings: MCC and control cell lines, CellTiter-Glo viability, 72 h
Summary of the method: as §1

[4] = system: UISO; assay: as above; settings: MCC and control cell lines, CellTiter-Glo viability, 72 h; series mostly up to 46 µM
Summary of the method: as §1

[5] = system: WaGa; assay: as above; settings: MCC and control cell lines, CellTiter-Glo viability, 72 h; series mostly up to 46 µM
Summary of the method: as §1

[6] = system: C33A; assay: Primary qHTS to identify gynecologic anti-cancer compounds using libraries of approved drugs and bioactive compounds (AID 1345084); settings: Gynecologic cancer cell panel viability, ATPlite luminescence, 48 h; series mostly up to 57.5 µM; further: nearly all actives have a fitted effect of over 55% in size
Summary of the method: (§2)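 Cytotoxicity screen measuring ATP content by luciferase luminescence. Each compound is applied at five concentrations for 48 h at 37 C with 5% CO2.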

[7] = system: CAOV3; assay: as above; settings: Gynecologic cancer cell panel viability, ATPlite luminescence, 48 h; series mostly up to 57.5 µM
Summary of the method: as §2

[8] = system: CASKI; assay: as above; settings: Gynecologic cancer cell panel viability, ATPlite luminescence, 48 h; series mostly up to 57.5 µM
Summary of the method: as §2

[9] = system: Es-2; assay: as above; settings: Gynecologic cancer cell panel viability, ATPlite luminescence, 48 h; series mostly up to 57.5 µM
Summary of the method: as §2

[10] = system: HeLa; assay: as above; settings: Gynecologic cancer cell panel viability, ATPlite luminescence, 48 h; series mostly up to 57.5 µM
Summary of the method: as §2

[11] = at 44.8 µM (top of the series) unless noted

Measured: Potency

C[C@H](Cn1cnc2c(N)ncnc21)OCP(=O)(O)O
inactive: [1] | [2] | [3]; [11] | [4] | [5]

NNc1nncc2ccccc12
inactive: [1] | [2] | [3]; [11] inactive [at 17.4 µM] | [4] | [5] | [6] | [7] | [8] | [9] | [10]

c1cnc2cc3c(cc2n1)C1CNCC3C1
inactive: [1] | [2] | [3]; [11] | [4] | [5] | [6] | [7] | [8] | [9] | [10]

O=C(O)c1cccnc1Nc1cccc(C(F)(F)F)c1
inactive: [1] | [2] | [3]; [11] | [4] | [5] | [6] | [8] | [9]

Cc1cc(Cl)ccc1OCCCC(=O)NO
active: [1] 14.8 µM

CNC[C@H](O)c1ccc(O)c(O)c1
inactive: [1] | [2] | [3]; at 17.4 µM (top of the series) | [3]; at 92 µM (top of the series) | [4] | [5] | [6] | [7] | [8] | [9] | [10]

COc1ccc2cc([C@H](C)C(=O)O)ccc2c1
inactive: [1] | [2] | [3]; [11] | [4] | [5] | [6] | [7] | [8] | [9] | [10]

CC1=C(C(=O)O)N2C(=O)[C@@H](NC(=O)[C@H](N)C3=CCC=CC3)[C@H]2SC1
inactive: [1] | [2] | [3]; [11] | [4] | [5] | [6] | [8] | [9] | [10]

C[C@]12CCC(=O)C=C1CC[C@@H]1[C@H]2[C@@H](O)C[C@@]2(C)[C@H]1CC[C@]2(O)C(=O)CO
inactive: [1] | [2] | [3]; [11] | [4] | [5]

CCOC(=O)c1c(C)n(C)c2ccc(O)cc12
inactive: [1] | [2] | [3]; [11] | [4] | [5] | [6] | [8] | [9] | [10]

Nc1ccn([C@@H]2O[C@H](CO)[C@@H](O)C2O)c(=O)n1 (some centres not stated)
inactive: [1] | [2] | [3]; [11] | [4] | [5]

CCOC(=O)C1=C[C@@H](OC(CC)CC)[C@H](NC(C)=O)[C@@H](N)C1
inactive: [1] | [2] | [3]; [11] | [4] | [5]

O=C1NC(=O)C(c2ccccc2[N+](=O)[O-])=C1Nc1ccc(O)c(Cl)c1
inactive: [1] | [2] | [3]; [11] | [4] | [5]

CCOC(=O)C1=C(O)C(=O)N(Cc2ccccc2)C1
inactive: [1] | [2] | [3]; [11] | [4] | [5]

CC(C)(S)[C@@H](N)C(=O)O
inactive: [1] | [2] | [3]; [11] | [4] | [5]

CCCCCCCCCCCCCCCCCCCCCCO
inactive: [1] | [2] | [3]; [11] | [4] | [5]

COc1cc2c(cc1OC)C1CC(=O)C(CC(C)C)CN1CC2 (configuration not stated)
inactive: [1] | [2] | [3]; [11] | [4] | [5]

CC(=O)Nc1ccc(O)cc1
inactive: [1] | [2] | [3]; [11] | [4] | [5] | [6] | [8] | [9] | [10]

COCCCOc1ccnc(CS(=O)c2nc3ccccc3[nH]2)c1C (configuration not stated)
inactive: [1] | [2] | [3]; [11] | [4] | [5] | [6] | [7] | [8] | [9] | [10]

C[Se]CCC(N)C(=O)O (configuration not stated)
inactive: [1] | [2] | [3]; [11] inactive [at 92 µM] | [4] | [5]

COc1ccccc1N1CCN(CCN(C(=O)C2CCCCC2)c2ccccn2)CC1
inactive: [1] | [2] | [3]; [11] | [4] | [5] | [6] | [7] | [8] | [9] | [10]

CCC(C)(Oc1ccc(C2(c3ccc(OC(C)(CC)C(=O)O)cc3)CCCCC2)cc1)C(=O)O (configuration not stated)
inactive: [1] | [2] | [3]; [11] | [4] | [5] | [6] | [7] | [8] | [9] | [10]

CN(c1nccc(=O)[nH]1)C1CCN(c2nc3ccccc3n2Cc2ccc(F)cc2)CC1
inactive: [1] | [2] | [3]; [11] | [4] | [5] | [6] | [8] | [9] | [10]

Cc1nc(-c2ccc(OCC(C)C)c(C#N)c2)sc1C(=O)O
inactive: [1] | [2] | [3]; [11] | [4] | [5] | [6]
